BRCA1 expr up – increases BRCA1 expression | MCF7-BRCA1-FFLuc reporter, luminescence, 48 h; response scale: scaled: vehicle 0%, 10 µM genistein 100% | actives 1.1% (n = 380,000) | Potency, µM (titrated, usually from 46.1 µM), most hits filed as activators; further: nearly all actives have a fitted effect of over 80% in size
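Activators of BRCA1 expression were detected as increased firefly luciferase luminescence in engineered MCF7 cells after 48 h compound incubation. Signals were scaled to genistein 10 microM as full activation.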
gsp agonist – gsp mutant agonism | gsp mutant cells, cAMP HTRF, 30 min | Potency, µM (top dose mostly 76.9 µM), most hits filed as activators | actives 0.13% (n = 340,000) | AID 624287; active means well fitted activation curve with a large enough effect; inconclusive means small, poorly fitted or top-dose-only effect, or another doubt; inactive means no such curve, though single readings can be large or run the other way; cell line not stated here;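 further: phosphodiesterase inhibitor Ro 20-1724 added with compounds to block cAMP breakdown; nearly all actives have a fitted effect of over 60% in size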
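Cells in DMEM/10% FBS with G418 were pretreated with compounds in DMSO plus […] (300 uM stock) for 30 min at 37C. cAMP was measured by HTRF (cAMP-d2 plus anti-cAMP antibody-K) after 30 min at room temperature.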
IL2 activator – activators of IL-2 | IL-2 activation reporter assay, cell-based qHTS; stimulated with anti-CD3/CD4/CD28 beads; in transgenic mouse T cells | activation, % (series mostly up to about 46 µM) | actives 0.065% (n = 360,000) | AID 652025; in the data active means activation above about 50%; inconclusive means mostly about 30% to 49%
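EGFP and DsRed fluorescence is measured by plate cytometry in unstimulated transgenic mouse T cells exposed to compound for 60 minutes, then stimulated 18 hours at 37 degrees C with anti-CD3/anti-CD4 beads plus anti-CD28.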
mIDH1 inhibitor – blocks human mutant IDH1 R132H enzyme; O75874; IDH1-R132H enzyme, NADPH consumption, diaphorase/resazurin fluorescence; Potency, µM (doses to about 76.6 µM), hits mostly inhibitors; actives 0.093% (n = 390,000); further: nearly all actives have a fitted effect of over 65% in size
Target sequence (O75874 whole entry R132H, stated change not applied): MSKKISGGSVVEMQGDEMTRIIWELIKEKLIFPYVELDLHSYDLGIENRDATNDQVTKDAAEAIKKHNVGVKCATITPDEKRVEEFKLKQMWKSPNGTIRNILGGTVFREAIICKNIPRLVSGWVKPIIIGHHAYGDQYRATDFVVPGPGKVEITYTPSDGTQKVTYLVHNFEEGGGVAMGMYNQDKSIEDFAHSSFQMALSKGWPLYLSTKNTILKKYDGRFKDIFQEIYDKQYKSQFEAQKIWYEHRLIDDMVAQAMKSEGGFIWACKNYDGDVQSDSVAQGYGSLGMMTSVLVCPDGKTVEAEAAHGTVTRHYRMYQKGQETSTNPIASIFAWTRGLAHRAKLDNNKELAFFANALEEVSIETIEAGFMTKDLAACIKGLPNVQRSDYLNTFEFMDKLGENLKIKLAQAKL
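IDH1-R132H (0.5 ug/mL) preincubated 30 min with compound, then NADPH (0.016 mM) and alpha-KG (2 mM) added; 80 min at RT, pH 7.5. Remaining NADPH coupled via diaphorase/resazurin to fluorescence (540/590 nm); concentration-response curves normalized to no-enzyme control.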
gsp antag – antagonizes gsp, the McCune-Albright syndrome mutation. gsp-mutant cells, cAMP HTRF, 30 min. Potency, µM (doses to about 76.9 µM), usual class: inhibitors. actives 0.4% (n = 340,000); calls by dose curve; cell line not stated here;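 further: intracellular cAMP measured with PDE inhibitor Ro 20-1724 present during compound exposure; nearly all actives have a fitted effect of over 65% in size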
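Measurement of cellular cAMP by homogeneous time-resolved fluorescence following a 30 min compound exposure at 37C. The PDE inhibitor […] was present throughout; the assay buffer was DPBS with 0.05% BSA and 0.005% Tween 20.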
Numbers stand for hits; [ ] = remark or other dose. This is a sample that favours compounds with a hit; in the whole collection about 1.5% have one here. Unless noted, the call rests on the fitted dose curve; in most records, active means well fitted curve in the direction sought with a large enough effect; inconclusive means small, poorly fitted or top-dose-only effect, or another doubt; inactive means no such curve, though single readings can be large; an effect the other way counts as inactive or inconclusive.

How did Cc1ccc(/C=N/NC(=O)c2ccccn2)o1 do in these assays?
BRCA1 expr up: 11.2µM; gsp agonist: inactive[15.4 µM]; IL2 activator: inactive; mIDH1 inhibitor: inactive; gsp antag: inactive

Results for Cc1cccc(Cn2nnc3c(=O)[nH]c(C4CCN(C(=O)c5ccc(F)cc5)CC4)nc32)c1 ?
mIDH1 inhibitor: inactive

How did O=C(Nc1ccc2c(c1)OCCO2)c1cnc2ccccn2c1=O do in these assays?
BRCA1 expr up: inconclusive; gsp agonist: 8.9µM; IL2 activator: inactive; mIDH1 inhibitor: inactive; gsp antag: inactive

What do the screens show for `O=c1[nH]c(/C=C/c2ccccc2Cl)c([N+](=O)[O-])c(=O)[nH]1`?
BRCA1 expr up: inactive; gsp agonist: inactive[15.4 µM]; IL2 activator: inactive; mIDH1 inhibitor: inactive; gsp antag: inactive

What do the screens show for `CCNC(=S)NNC(=O)c1cc(-c2cccc(C)c2)nc2ccccc12`?
BRCA1 expr up: 4.5µM; gsp agonist: inactive; IL2 activator: inactive; mIDH1 inhibitor: inactive; gsp antag: inconclusive

What do the screens show for `c1ccc(C(Cc2nc(-c3ccccn3)no2)c2ccccc2)cc1`?
BRCA1 expr up: inactive; gsp agonist: inactive; IL2 activator: inactive; mIDH1 inhibitor: inactive; gsp antag: inactive

Results for CCOC(=O)c1sc(-c2ccc(F)cc2)cc1N ?
BRCA1 expr up: 11µM; gsp agonist: inactive; IL2 activator: inactive; mIDH1 inhibitor: inactive; gsp antag: inactive

What do the screens show for `Cc1ccc(/C(N)=N/OC(=O)CSc2ccccc2)cc1`?
BRCA1 expr up: 7.9µM; gsp agonist: inactive[15.4 µM]; IL2 activator: inactive; mIDH1 inhibitor: inactive; gsp antag: inactive

Results for COC(=O)COc1ccc(S(=O)(=O)NCc2ccncc2)cc1 ?
BRCA1 expr up: inactive; gsp agonist: inactive; IL2 activator: inactive; mIDH1 inhibitor: inactive; gsp antag: 11.2µM

What do the screens show for `Cc1ccc(/C=N/NC(=O)c2ccncc2)o1`?
BRCA1 expr up: inactive; gsp agonist: inactive; IL2 activator: inactive; mIDH1 inhibitor: inactive; gsp antag: inactive

Results for CCc1ccccc1NC(=O)c1ccc(-c2csc(C)n2)cc1 ?
BRCA1 expr up: 3.5µM; gsp agonist: inactive; IL2 activator: inactive; mIDH1 inhibitor: inactive; gsp antag: inactive

How did O=c1[nH]cnc2cc(-c3ccccc3)sc12 do in these assays?
BRCA1 expr up: 2.8µM; gsp agonist: inactive; IL2 activator: inactive; mIDH1 inhibitor: inactive; gsp antag: inactive

What do the screens show for `O=C(Nc1ccc2c(c1)Cc1ccccc1-2)c1cccnc1`?
BRCA1 expr up: 2.8µM; gsp agonist: inactive; IL2 activator: inactive; mIDH1 inhibitor: inactive; gsp antag: inactive

Results for COc1cccc(-c2cnc(C(O)c3ccc(F)cc3)[nH]2)c1 (configuration not stated) ?
BRCA1 expr up: 13µM; IL2 activator: inactive

Results for COc1ccc(-n2nnc(-c3nsc(NC(=O)c4cccs4)n3)c2C)cc1OC ?
mIDH1 inhibitor: inactive

How did COc1ccc2c(n1)Sc1nc3ccccc3nc1N2 do in these assays?
BRCA1 expr up: inactive; gsp agonist: inconclusive; IL2 activator: 260; mIDH1 inhibitor: inactive; gsp antag: inactive

Results for CCCCN(CCCNC(=O)c1cc(Nc2ccc(OC)c(OC)c2)nc2ccccc12)Cc1ccccc1 ?
mIDH1 inhibitor: inactive

How did Cc1nc2ccccc2c2c1CC(C(C)(Cl)Br)O2 (configuration not stated) do in these assays?
BRCA1 expr up: inactive; gsp agonist: inactive; IL2 activator: inactive; mIDH1 inhibitor: inactive; gsp antag: inactive

How did CCOC(=O)Cc1ccc(NC(=O)Nc2nnc(N3CCCCC3C)s2)cc1 (configuration not stated) do in these assays?
mIDH1 inhibitor: inactive

How did OC(Cc1ccc2ccccc2n1)c1ccccc1 (configuration not stated) do in these assays?
BRCA1 expr up: inactive

How did CN1C(=CC=C2C=C(I)C(=O)C(I)=C2)C(C)(C)c2ccccc21 do in these assays?
BRCA1 expr up: inactive; gsp agonist: inactive[15.4 µM]; IL2 activator: inactive; mIDH1 inhibitor: 46µM; gsp antag: inactive

What do the screens show for `Cc1cc(/C=C(\C#N)C(=O)Nc2ccccc2)c(C)n1-c1ccc(F)cc1`?
BRCA1 expr up: inactive; mIDH1 inhibitor: inactive

How did COC(=O)C1CCN(S(=O)(=O)c2c[nH]c(=O)[nH]c2=O)CC1 do in these assays?
BRCA1 expr up: inactive; gsp agonist: inactive; IL2 activator: inactive; mIDH1 inhibitor: inactive

What do the screens show for `CCN(CC)CCNC(=O)c1nn(-c2ccc(Cl)cc2)c2c1CCc1cc(OC)ccc1-2`?
BRCA1 expr up: inactive; gsp agonist: inactive; IL2 activator: inactive; mIDH1 inhibitor: inactive; gsp antag: inactive

What do the screens show for `NC(=Nc1ccccc1)NC(=O)c1nc(Cl)c(N)nc1N`?
BRCA1 expr up: 5.6µM; IL2 activator: inactive; mIDH1 inhibitor: inactive; gsp antag: inactive

How did Cc1sc(=NC(=O)c2ccco2)n(C)c1-c1ccc(Cl)cc1 do in these assays?
BRCA1 expr up: 6.3µM; gsp agonist: inactive; IL2 activator: inactive; mIDH1 inhibitor: inactive; gsp antag: inactive

How did CNc1nnc(-c2cc3cc(Cl)ccc3oc2=O)s1 do in these assays?
BRCA1 expr up: 10µM; gsp agonist: inactive; IL2 activator: inactive; mIDH1 inhibitor: inactive; gsp antag: inactive[15.4 µM]

How did CS(=O)(=O)c1ccccc1NC(=O)COc1ccccc1C(=O)Nc1ccccc1 do in these assays?
BRCA1 expr up: inactive

Results for CCOC(=O)[C@]12CCCC=C1N(Cc1ccc(Cl)cc1Cl)C(=O)[C@H](CC(=O)NCc1ccc(OC)c(OC)c1)C2 ?
BRCA1 expr up: inactive; IL2 activator: inactive

Results for Cc1ccc(OCCSc2nc(N)cc(N)n2)cc1 ?
BRCA1 expr up: inconclusive; gsp agonist: inactive[15.4 µM]; IL2 activator: inactive; mIDH1 inhibitor: inactive; gsp antag: inactive

How did COc1ccc(/C=C2\SC(=S)N(NS(=O)(=O)c3ccc(C)cc3)C2=O)c(OC)c1 do in these assays?
BRCA1 expr up: inactive; gsp agonist: inactive[15.4 µM]; IL2 activator: inactive; mIDH1 inhibitor: inactive; gsp antag: 50µM

What do the screens show for `CN(C(=O)c1ccc2c(c1)CCN2S(C)(=O)=O)c1ccccc1`?
BRCA1 expr up: inactive; gsp agonist: inactive; IL2 activator: inactive; mIDH1 inhibitor: inactive; gsp antag: inactive

How did COc1ccc(CCNc2nc(SCc3cccc(Cl)c3)nc3ccccc23)cc1OC do in these assays?
mIDH1 inhibitor: inactive

How did Fc1cc(Br)ccc1COc1ccc(-c2nnco2)cc1 do in these assays?
BRCA1 expr up: 6.31µM; gsp agonist: inactive; IL2 activator: inactive; mIDH1 inhibitor: inactive; gsp antag: inactive

What do the screens show for `CCc1ccc(NC(=O)N2CCCCCC2)cc1`?
BRCA1 expr up: 7.1µM; gsp agonist: inactive; IL2 activator: inactive; mIDH1 inhibitor: inactive; gsp antag: inactive

Results for O=C(Cn1ccc2ccccc2c1=O)NCCC(=O)Nc1cccc(Cl)c1 ?
BRCA1 expr up: inactive; gsp agonist: inactive[15.4 µM]; IL2 activator: inactive; mIDH1 inhibitor: inactive; gsp antag: inactive

What do the screens show for `C=CCC(CC=C)(CNC(=O)C(=O)Nc1ccc(Br)cc1)c1ccc(OC)c(OC)c1`?
mIDH1 inhibitor: inactive

What do the screens show for `Cc1ccc(NC(=O)Cc2ccc(-n3c(C)nc4cccnc43)cc2)cc1C`?
mIDH1 inhibitor: inactive

How did Cc1ccc(S(=O)(=O)N2CCCC(C)C2)cc1 (configuration not stated) do in these assays?
BRCA1 expr up: inactive; gsp agonist: inactive; IL2 activator: inactive; mIDH1 inhibitor: inactive; gsp antag: inactive

High-throughput results: PubChem, National Center for Advancing Translational Sciences (NCATS)
